PubChem BioAssay AID1159580 (chemical genetic matrix, 2015)
About 2,000 (36%) of roughly 5,500 compounds were called active. About 18% were inconclusive and are not listed. Cut-off read from the data, not from the text of the source: active = normalized growth mostly below about 0.91 (no sharp cut-off); inconclusive = no clear call, values can overlap the other calls; inactive = mostly above about 0.92. The list shows a part of the results.

Experiment: chemical genetic growth profiling, strain panel (AID 1159580);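 note: tested at 20 µM; growth read once vehicle control cultures reached saturation at 30 °C; 1 = growth at the plate median or of vehicle wells; lower values mean less growth of the strain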
Conditions: growth OD

Measured: normalized growth

NC(=O)CCSCCC(N)=O
inactive: S. cerevisiae deletion strains, locus YAL013W, strain DEP1, stronger effect = lower value 0.992 | S. cerevisiae deletion strains, locus YBR229C, strain ROT2, stronger effect = lower value 0.995 | S. cerevisiae deletion strains, locus YDL101C, strain DUN1, stronger effect = lower value 0.996 | S. cerevisiae deletion strains, locus YDL134C, strain PPH21, stronger effect = lower value 1.02 | S. cerevisiae deletion strains, locus YDR150W, strain NUM1, stronger effect = lower value 0.999 | S. cerevisiae deletion strains, locus YEL061C, strain CIN8, stronger effect = lower value 1.01 | S. cerevisiae deletion strains, locus YGR078C, strain PAC10, stronger effect = lower value 0.988 | S. cerevisiae deletion strains, locus YHR030C, strain SLT2, stronger effect = lower value 0.972 | S. cerevisiae deletion strains, locus YHR087W, strain rtc3, stronger effect = lower value 1 | S. cerevisiae deletion strains, locus YJR043C, strain POL32, stronger effect = lower value 0.976 | S. cerevisiae deletion strains, locus YJR075W, strain HOC1, stronger effect = lower value 1 | S. cerevisiae deletion strains, locus YLR039C, strain RIC1, stronger effect = lower value 1.02 | S. cerevisiae deletion strains, locus YLR058C, strain SHM2 (second series), stronger effect = lower value 0.997 | S. cerevisiae deletion strains, locus YLR085C, strain ARP6, stronger effect = lower value 1.06 | S. cerevisiae deletion strains, locus YLR262C, strain YPT6, stronger effect = lower value 1.03 | S. cerevisiae deletion strains, locus YML094W, strain GIM5, stronger effect = lower value 1.01 | S. cerevisiae deletion strains, locus YMR219W, strain ESC1, stronger effect = lower value 1.01 | S. cerevisiae deletion strains, locus YMR263W, strain SAP30, stronger effect = lower value 0.991 | S. cerevisiae deletion strains, locus YMR307W, strain GAS1, stronger effect = lower value 1.09 | S. cerevisiae deletion strains, locus YNL153C, strain GIM3, stronger effect = lower value 0.979 | S. cerevisiae deletion strains, locus YNL298W, strain CLA4 (second series), stronger effect = lower value 0.988 | S. cerevisiae deletion strains, locus YNL322C, strain KRE1, stronger effect = lower value 1.03 | S. cerevisiae deletion strains, locus YNR030W, strain Alg12, stronger effect = lower value 0.981 | S. cerevisiae deletion strains, locus YPL055C, strain LGE1, stronger effect = lower value 1.02 | S. cerevisiae deletion strains, locus YPL241C, strain CIN2, stronger effect = lower value 0.995 | S. cerevisiae deletion strains, locus YPR135W, strain CTF4, stronger effect = lower value 0.92 | S. cerevisiae strains, strain wild type, stronger effect = lower value 1.02
